Laboratory results from PubChem BioAssay (NCATS).
Records with an inconclusive call do not appear. Activity calls are given as the source filed them. Calls follow the shape of the dose curve; as a rule, active = well fitted curve in the direction sought with a large enough effect; inconclusive = small, poorly fitted or top-dose-only effect, or another doubt; inactive = no such curve, though single readings can be large; an effect the other way counts as inactive or inconclusive.

How the values were obtained:
[1] = tested on: Nanoluciferase (engineered Oplophorus gracilirostris luciferase); assay: Primary Nanoluciferase (NLuc) qHTS assay for identification of artifact compounds. (AID 1845222)
How it was run: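 Luminescence read-out of secreted NLuc in S16 cell conditioned medium (1:55); compounds tested with 15 min RT preincubation, then Nano-Glo substrate 1:100, 5 min. % inhibition vs no-enzyme and DMSO controls, 4-parameter Hill fit.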

[2] = Primary redox qHTS assay for identification of artifact compounds. (AID 1845223)
How it was run: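 Amplex Red (25 uM) and HRP (250 mU/mL) in HBSS, with compounds for 15 min, then 250 uM DTT for 30 min, room temperature, dark. Fluorescence 525/598 nm read; normalized to DMSO and 10 uM DA3003; Hill fit.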

[3] = Quantitative High-Throughput drug screen in 47 multiple myeloma cell lines against the NCATS MIPE library collection: FR4_PLB cell viability assay (AID 1918924; also: nearly all actives have a fitted effect of over 35% in size; also: potency is read from the fitted curve at half-maximal effect)
How it was run: (§1)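 CellTiter-Glo luminescence (ATP) after 48 h compound exposure, 37C/5% CO2; 500 cells/well; MIPE 4.0 approved/investigational drugs pinned in; DMSO = 100%, media only = 0% viability.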

[4] = Quantitative High-Throughput drug screen in 47 multiple myeloma cell lines against the NCATS MIPE library collection: EJM_DSMZ cell viability assay (AID 1918926; also: nearly all actives have a fitted effect of over 30% in size; also: potency is read from the fitted curve at half-maximal effect)
How it was run: as §1

[5] = Quantitative High-Throughput drug screen in 47 multiple myeloma cell lines against the NCATS MIPE library collection: AMO1_DSMZ cell viability assay (AID 1918927; also: nearly all actives have a fitted effect of over 30% in size; also: potency is read from the fitted curve at half-maximal effect)
How it was run: as §1

[6] = Quantitative High-Throughput drug screen in 47 multiple myeloma cell lines against the NCATS MIPE library collection: ARP1_JJKsccF8 cell viability assay (AID 1918928; also: nearly all actives have a fitted effect of over 40% in size; also: potency is read from the fitted curve at half-maximal effect)
How it was run: (§2)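 Myeloma cells at 500 per well in 1536-well format treated with MIPE 4.0 library by pin transfer for 48 h at 37C, 5% CO2. Viability from ATP luminescence (CellTiter-Glo), normalized to DMSO (100%) and media-only (0%) wells.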

[7] = Quantitative High-Throughput drug screen in 47 multiple myeloma cell lines against the NCATS MIPE library collection: JIM3_ECACC cell viability assay (AID 1918963; also: nearly all actives have a fitted effect of over 35% in size; also: potency is read from the fitted curve at half-maximal effect)
How it was run: as §1

[8] = Quantitative High-Throughput drug screen in 47 multiple myeloma cell lines against the NCATS MIPE library collection: KMS27_JCRB cell viability assay (AID 1918970); also: nearly all actives have a fitted effect of over 30% in size; also: potency is read from the fitted curve at half-maximal effect
How it was run: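 KMS27_JCRB myeloma cells, 500 per well, exposed 48 h at 37 C, 5% CO2 to MIPE 4.0 compounds. Viability from ATP by CellTiter-Glo luminescence, normalized to DMSO (100%) and medium-only (0%) wells.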

[9] = Quantitative High-Throughput drug screen in 47 multiple myeloma cell lines against the NCATS MIPE library collection: Delta47_JCRB cell viability assay (AID 1918925; also: nearly all actives have a fitted effect of over 45% in size; also: potency is read from the fitted curve at half-maximal effect)
How it was run: as §1

[10] = Quantitative High-Throughput drug screen in 47 multiple myeloma cell lines against the NCATS MIPE library collection: Karpas620_DSMZ cell viability assay (AID 1918959); also: nearly all actives have a fitted effect of over 30% in size; also: potency is read from the fitted curve at half-maximal effect
How it was run: as §1

[11] = Quantitative High-Throughput drug screen in 47 multiple myeloma cell lines against the NCATS MIPE library collection: Karpas417_ECACC cell viability assay (AID 1918961); conditions: Karpas417 myeloma viability, CellTiter-Glo ATP luminescence, 48 h; viability (% of DMSO): at 45.8 µM (top of the series); also: potency is read from the fitted curve at half-maximal effect
How it was run: (§3)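 Myeloma cells (500 per well) were exposed to MIPE 4.0 compounds by pin transfer and incubated 48 hours at 37C, 5% CO2. Viability was read as ATP by CellTiter-Glo luminescence, normalised to DMSO (100%) and media-only (0%) wells.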

[12] = Quantitative High-Throughput drug screen in 47 multiple myeloma cell lines against the NCATS MIPE library collection: INA6_PLB cell viability assay (AID 1918965; also: nearly all actives have a fitted effect of over 55% in size; also: potency is read from the fitted curve at half-maximal effect)
How it was run: as §3

[13] = Quantitative High-Throughput drug screen in 47 multiple myeloma cell lines against the NCATS MIPE library collection: JJN3_DSMZ cell viability assay (AID 1918966; also: nearly all actives have a fitted effect of over 50% in size; also: potency is read from the fitted curve at half-maximal effect)
How it was run: as §1

[14] = Quantitative High-Throughput drug screen in 47 multiple myeloma cell lines against the NCATS MIPE library collection: H1112_PLB cell viability assay (AID 1918967; also: nearly all actives have a fitted effect of over 30% in size; also: potency is read from the fitted curve at half-maximal effect)
How it was run: as §1

[15] = Quantitative High-Throughput drug screen in 47 multiple myeloma cell lines against the NCATS MIPE library collection: KMM1_JCRB cell viability assay (AID 1918960); also: nearly all actives have a fitted effect of over 30% in size; also: potency is read from the fitted curve at half-maximal effect
How it was run: as §2

[16] = Quantitative High-Throughput drug screen in 47 multiple myeloma cell lines against the NCATS MIPE library collection: ARD_JJKsccE7 cell viability assay (AID 1918929; also: potency is read from the fitted curve at half-maximal effect)
How it was run: as §1

[17] = Quantitative High-Throughput drug screen in 47 multiple myeloma cell lines against the NCATS MIPE library collection: KHM11_PLB cell viability assay (AID 1918962); also: nearly all actives have a fitted effect of over 35% in size; also: potency is read from the fitted curve at half-maximal effect
How it was run: as §1

[18] = Quantitative High-Throughput drug screen in 47 multiple myeloma cell lines against the NCATS MIPE library collection: JIM1_ECACC cell viability assay (AID 1918964; also: potency is read from the fitted curve at half-maximal effect)
How it was run: as §1

[19] = Quantitative High-Throughput drug screen in 47 multiple myeloma cell lines against the NCATS MIPE library collection: Karpas25_ECACC cell viability assay (AID 1918968; also: nearly all actives have a fitted effect of over 35% in size; also: potency is read from the fitted curve at half-maximal effect)
How it was run: as §1

[20] = Quantitative High-Throughput drug screen in 47 multiple myeloma cell lines against the NCATS MIPE library collection: KMS12BM_JCRB cell viability assay (AID 1918971); also: nearly all actives have a fitted effect of over 35% in size; also: potency is read from the fitted curve at half-maximal effect
How it was run: as §1

Row | Compound | outcome [1] | outcome [2] | Potency [3] | Potency [4] | Potency [5] | Potency [6] | Potency [7] | Potency [8] | Potency [9] | Potency [10] | Potency [11] | Potency [12] | Potency [13] | Potency [14] | Potency [15] | Potency [16] | Potency [17] | Potency [18] | Potency [19] | Potency [20]
1 | O=C(Oc1ccc([N+](=O)[O-])cc1)N1CCN(Cc2cccc(Oc3ccccc3)c2)CC1 | inactive | inactive | inactive | inactive | inactive | inactive | inactive | inactive |  |  |  |  |  |  |  |  |  |  |  | 
2 | CC1=NN=C(c2ccc(N)cc2)c2cc3c(cc2C1)OCO3 |  |  | inactive | inactive |  | inactive | inactive |  | inactive | 20900 nM (active) | 20900 nM (active) | inactive | inactive | inactive |  |  |  |  |  | 
3 | C/C=C(/C)C(=O)O[C@H]1C(C)=C2[C@H]([C@@H]1OC(=O)CCCCCCC)[C@@](C)(OC(C)=O)C[C@H](OC(=O)CCC)[C@@]1(O)[C@H]2OC(=O)[C@@]1(C)O | inactive | inactive |  |  |  |  |  |  |  |  |  |  |  |  |  |  |  |  |  | 
4 | O=C(NCC1CCOCC1)c1cnc(Nc2ccc(Cl)cc2Cl)nc1C(F)(F)F | inactive | inactive | 14800 nM (active) | inactive | 18700 nM (active) |  |  |  | 7430 nM (active) | 5260 nM (active) |  | 18700 nM (active) |  | 5900 nM (active) | inactive |  |  |  |  | 
5 | CC(=O)NCCc1c[nH]c2ccccc12 | inactive | inactive |  |  |  |  |  |  |  |  |  |  |  |  |  |  |  |  |  | 
6 | COC1=C[C@@H]2[C@@H]3Cc4ccc(OC)c(O)c4[C@]2(CCN3C)CC1=O | inactive | inactive |  |  | 3320 nM (active) | 26400 nM (active) | 9350 nM (active) |  | 3320 nM (active) | 20900 nM (active) | 10500 nM (active) | 8330 nM (active) |  |  |  | 6620 nM (active) | 4690 nM (active) |  |  | 
7 | Cc1c(C(=O)Nc2cccc(C(F)(F)F)c2)cc(-c2ccccc2)n1CCCN1CCOCC1 | inactive | inactive | 23500 nM (active) | 18700 nM (active) | 8330 nM (active) | 20900 nM (active) | 20900 nM (active) | 18700 nM (active) |  | 16600 nM (active) | 7430 nM (active) | 16600 nM (active) | 16600 nM (active) | 3720 nM (active) | 14800 nM (active) | 5900 nM (active) |  | 6620 nM (active) |  | 
8 | CC(=O)Nc1ccc(OC[C@](C)(O)C(=O)Nc2ccc([N+](=O)[O-])c(C(F)(F)F)c2)cc1 | inactive | inactive | inactive |  |  |  | inactive |  |  | inactive |  |  |  | inactive |  |  | inactive |  |  | 
9 | CCN(CC)C(=O)c1ccc(C2=CC3(CCNCC3)Oc3cccc(O)c32)cc1 | inactive | inactive |  |  | inactive |  | inactive |  | inactive | inactive |  | inactive |  | inactive |  | inactive |  |  | inactive | 
10 | CC(C)(C)NC[C@H](O)c1ccc(O)cc1Cl | inactive | inactive |  |  |  |  |  |  |  |  |  |  |  |  |  |  |  |  |  | 
11 | CCC(=O)OC1CCC2C3CCC4=CC(=O)CC[C@@]4(C)C3CC[C@]12C (stereo partly specified) |  |  | inactive | inactive | inactive |  | inactive |  | 18700 nM (active) | inactive |  | 20900 nM (active) |  | inactive | inactive |  | inactive |  |  | 
12 | CCOC(=O)Nc1ccc(NCc2ccc(F)cc2)cc1N | inactive | inactive | inactive | inactive | inactive | inactive | inactive |  | 7430 nM (active) |  | inactive |  |  | 10500 nM (active) | 6620 nM (active) |  |  |  |  | 
13 | O=C(N[C@H]1CN2CCC1CC2)c1ccc(Cl)cc1 | inactive | inactive | inactive |  |  |  | inactive |  |  | inactive |  |  |  |  | inactive | inactive | inactive |  |  | inactive
14 | CC[C@@]1(O)C(=O)OCc2c1cc1n(c2=O)Cc2cc3ccccc3nc2-1 |  |  | 296 nM (active) | 209 nM (active) | 23.5 nM (active) | 118 nM (active) | 264 nM (active) | 16.6 nM (active) | 74.3 nM (active) | 418 nM (active) | 296 nM (active) | 20.9 nM (active) | 743 nM (active) | 59 nM (active) | 105 nM (active) | 372 nM (active) | 235 nM (active) | 132 nM (active) | 83.3 nM (active) | 166 nM (active)
15 | O=c1[nH]c2ccc(Cl)cc2c(N[C@@H]2CN3CCC2CC3)c1-c1nc2ccccc2[nH]1 | inactive | inactive | 74.3 nM (active) | 418 nM (active) | 74.3 nM (active) | 2640 nM (active) | 74.3 nM (active) | 187 nM (active) | 93.5 nM (active) | 5900 nM (active) | 332 nM (active) | 33.2 nM (active) | 1050 nM (active) | 418 nM (active) | 46.9 nM (active) |  | 235 nM (active) | 41.8 nM (active) | 235 nM (active) | 1660 nM (active)
16 | CCN1CCN(C(=O)Cc2ccc(Nc3ncc(F)c(Nc4ccc(C(=O)Nc5ccccc5Cl)cc4)n3)cc2)CC1 | inactive | inactive | 3720 nM (active) |  | 1050 nM (active) | 3720 nM (active) | 3720 nM (active) | 2960 nM (active) |  | 1870 nM (active) | 2960 nM (active) | 935 nM (active) | 7430 nM (active) | 6620 nM (active) | 2640 nM (active) |  | 2350 nM (active) | 2090 nM (active) | 2350 nM (active) | 
